In the library only some 3.2% were active in any assay of this set; here they are far more common.
A3G deaminase – inhibitors of human APOBEC3G DNA deaminase; Q9HC16; recombinant A3G, ssDNA deamination FAM/TAMRA fluorescence; inhibition, % at 20 µM; 0.28% of 330,000 active;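 active = inhibition of at least 40% at 20 µM, with no more than 30% in the related APOBEC3A deaminase screen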;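 also: plate controls were DMSO wells with A3G for no effect and wells lacking A3G enzyme for full effect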
AHR act – human AHR activation | P35869 | AHR-responsive luciferase reporter cells, luminescence | activation, % at 5 µM | 2.5% of 320,000 active | AID 2796; in the data active = activation above about 47%;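 also: 0% = vehicle wells and 100% = reference agonist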
Target sequence (P35869 whole entry, looked up): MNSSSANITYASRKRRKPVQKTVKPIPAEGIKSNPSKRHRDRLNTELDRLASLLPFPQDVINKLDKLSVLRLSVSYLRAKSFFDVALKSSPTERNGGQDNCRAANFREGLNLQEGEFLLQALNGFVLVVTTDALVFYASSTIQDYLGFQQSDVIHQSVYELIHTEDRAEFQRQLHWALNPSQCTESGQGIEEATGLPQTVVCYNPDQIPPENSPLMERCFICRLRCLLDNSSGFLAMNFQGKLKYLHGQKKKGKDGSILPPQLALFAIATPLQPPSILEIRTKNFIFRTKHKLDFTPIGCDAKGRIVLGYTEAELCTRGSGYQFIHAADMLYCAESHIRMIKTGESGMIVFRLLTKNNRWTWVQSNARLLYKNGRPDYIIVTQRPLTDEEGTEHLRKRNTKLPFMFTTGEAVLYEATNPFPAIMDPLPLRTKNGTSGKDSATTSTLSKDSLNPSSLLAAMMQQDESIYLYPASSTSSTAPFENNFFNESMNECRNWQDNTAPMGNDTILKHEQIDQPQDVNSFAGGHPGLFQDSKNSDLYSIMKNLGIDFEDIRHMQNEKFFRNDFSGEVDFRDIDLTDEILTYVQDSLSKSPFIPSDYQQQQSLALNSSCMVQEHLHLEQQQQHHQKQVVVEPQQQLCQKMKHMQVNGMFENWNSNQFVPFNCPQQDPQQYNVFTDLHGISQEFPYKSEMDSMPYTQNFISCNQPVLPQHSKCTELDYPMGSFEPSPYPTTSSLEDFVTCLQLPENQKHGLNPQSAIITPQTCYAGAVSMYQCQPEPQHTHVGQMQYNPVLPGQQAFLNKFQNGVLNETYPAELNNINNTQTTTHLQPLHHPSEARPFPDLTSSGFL
APOBEC3A inh – blocks human APOBEC3A ssDNA deamination. P31941. recombinant A3A, FAM/TAMRA ssDNA deamination fluorescence. inhibition, % at 20 µM. 0.41% of 330,000 active. AID 493011;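 active = at least 40% inhibition at 20 µM here, with at most 30% in a related deaminase screen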;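 also: plate controls were A3A with DMSO for no effect and wells lacking A3A enzyme for full effect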
NTR1 agonist – NTR1 (human) agonism | P30989 | NTR1-U2OS beta-arrestin-GFP spot imaging, agonist mode | activation, % at 20 µM | 0.17% of 330,000 active;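 active = activation at or above 40% of the spot to cytoplasm intensity ratio, with at least 20 cells analyzed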;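 also: 0% = DMSO without peptide and 100% = 100 nM NTR1 peptide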
* = called active by the depositor.

For CCOC(=O)c1c(NC(=O)CSc2n[nH]c(-c3ccco3)n2)sc(C)c1C the results were A3G deaminase -6, AHR act 3, APOBEC3A inh 0 and NTR1 agonist 3.
Cc1cccc(CN2C(=O)/C(=C\c3ccc(C(=O)NCCN4CCOCC4)cc3)Sc3ccccc32)c1 was read as A3G deaminase -8, AHR act 1, APOBEC3A inh -3 and NTR1 agonist 18.
For Cc1ccccc1OCCOC(=O)c1ccc(S(=O)(=O)N2CCCC2)cc1 the results were A3G deaminase -3, AHR act 0, APOBEC3A inh 0 and NTR1 agonist 1.
`Cc1nn(CC(=O)NC2C(=O)N3C(C(=O)O)=C(CSc4nnnn4C)CSC23)cc1Br` (stereo not drawn) gave A3G deaminase -2, AHR act -2, APOBEC3A inh 16 and NTR1 agonist -2.
Screening CC(C)=CCOc1c2ccoc2cc2oc(=O)ccc12 returned A3G deaminase -10, AHR act 51*, APOBEC3A inh -5 and NTR1 agonist -1.
Brc1ccccc1-n1nnc(-c2cnc3ccccc3c2)n1 was read as A3G deaminase 0, AHR act 54*, APOBEC3A inh -1 and NTR1 agonist 10.
For CCNC(=S)N/N=C/c1cc(Br)cc(Br)c1OC the results were A3G deaminase -2, AHR act 63*, APOBEC3A inh 7 and NTR1 agonist 9.
For CCCC(=O)Nc1nn(C)c2nc3ccc(C)cc3cc12 the results were A3G deaminase -31, AHR act 7, APOBEC3A inh -2 and NTR1 agonist 1.
O=C(Cn1cnc2ccccc2c1=O)Nc1ccc(S(=O)(=O)N2CCOCC2)cc1 was read as A3G deaminase -3, AHR act 47*, APOBEC3A inh 1 and NTR1 agonist -1.
For COc1ccccc1NS(=O)(=O)c1cccc(C(=O)N/N=C(\C)c2ccc(-n3ccnc3)cc2)c1 the results were A3G deaminase -8, AHR act 67*, APOBEC3A inh -5 and NTR1 agonist 1.
Screening COc1ccccc1NC(=O)Nc1ccc2c(c1)OCCO2 returned A3G deaminase -2, AHR act 14, APOBEC3A inh -2 and NTR1 agonist -1.
Screening CSc1nnc(C)c(/C=C/Nc2ccc(F)cc2)n1 returned A3G deaminase -1, AHR act 37, APOBEC3A inh 1 and NTR1 agonist 1.
Screening CCS(=O)(=O)Nc1cc(-c2nc3cccnc3s2)ccc1C returned A3G deaminase -1, AHR act 70*, APOBEC3A inh 0 and NTR1 agonist 2.
`Cc1cccc(NC(=O)CSc2n[nH]c(-c3ccncc3)n2)c1C` gave A3G deaminase 5, AHR act 3, APOBEC3A inh 0 and NTR1 agonist 2.
`Cc1ccc(NCC(=O)N/N=C\c2cccc(O)c2)cc1` gave A3G deaminase -5, AHR act 65*, APOBEC3A inh -3 and NTR1 agonist -1.
`Nc1nccnc1C(=O)OCC(=O)NCCc1ccc(S(N)(=O)=O)cc1` gave A3G deaminase 1, AHR act -2, APOBEC3A inh 16 and NTR1 agonist -1.
For CC1=NN(C(N)=S)C(=O)C1N=Nc1cccc([N+](=O)[O-])c1 (stereo not drawn) the results were A3G deaminase -5, AHR act 63*, APOBEC3A inh -4 and NTR1 agonist 0.
`CCN(/C=N/c1sc2c(c1C#N)CCCCC2)CC` gave A3G deaminase -5, AHR act 57*, APOBEC3A inh 1 and NTR1 agonist 0.
For Cc1cccc(/C(N)=N/OC(=O)c2ccc(Br)o2)c1 the results were A3G deaminase -7, AHR act 71*, APOBEC3A inh -3 and NTR1 agonist 2.
Screening Cc1nn(C)c(C(=O)Nc2ccc(Cl)c([N+](=O)[O-])c2)c1Cl returned A3G deaminase -4, AHR act 48*, APOBEC3A inh -2 and NTR1 agonist 6.
For [O-]/C(=C(\C(=S)Nc1cccc2ccccc12)[n+]1ccccc1)c1ccc(Cl)s1 the results were A3G deaminase -7, AHR act 73*, APOBEC3A inh 3 and NTR1 agonist 0.
`COc1cccc(/C=N/Nc2ncnc3c2[nH]c2ccc(C)cc23)c1OC` gave A3G deaminase -2, AHR act 62*, APOBEC3A inh 4 and NTR1 agonist 4.
`Cc1ccc(NC(=O)Cn2cc(C(=O)C3CC3)c3ccccc32)c(C)c1` gave A3G deaminase -7, AHR act -1, APOBEC3A inh -5 and NTR1 agonist -1.
CCn1cc(Br)c(C(=O)Nc2ccc(F)c(Cl)c2)n1 was read as A3G deaminase -3, AHR act 51*, APOBEC3A inh 2 and NTR1 agonist 0.
`O=C(NCc1ccco1)c1ccc(COc2ccccc2[N+](=O)[O-])o1` gave A3G deaminase -9, AHR act 4, APOBEC3A inh -3 and NTR1 agonist 0.
`CCOc1ccc(C(=O)Nc2ccc(C(F)(F)F)n(C)c2=O)cc1` gave A3G deaminase -4, AHR act -5, APOBEC3A inh 2 and NTR1 agonist 0.
For COc1ccc(NCc2nc3ccccc3n2C)cc1 the results were A3G deaminase -6, AHR act 53*, APOBEC3A inh -3 and NTR1 agonist -1.
Screening COC(=O)c1ccccc1NC(=O)CN1C(=O)c2ccccc2C1=O returned A3G deaminase -1, AHR act 0, APOBEC3A inh -2 and NTR1 agonist 1.
CC(=O)n1cc([C@H]2C=C(C(N)=O)O[C@@H](OCc3ccc(CO)cc3)C2)c2ccccc21 was read as A3G deaminase -11, AHR act 73*, APOBEC3A inh -1 and NTR1 agonist 2.
`O=C(CN1CCCC1)OCCCc1ccccc1` gave A3G deaminase -6, AHR act -1, APOBEC3A inh -4 and NTR1 agonist 2.
C/C(=N/Nc1nc(-c2ccccc2F)nc2ccccc12)c1ccccc1O was read as A3G deaminase -14, AHR act 17, APOBEC3A inh -15 and NTR1 agonist 18.
`Cc1cc(Sc2nc(N(C)C)nc(N(C)C)n2)nc(Cl)n1` gave A3G deaminase -3, AHR act 2, APOBEC3A inh 1 and NTR1 agonist 0.
`Cc1cc(C(=O)N/N=C/c2c(C)[nH]c3ccccc23)n[nH]1` gave A3G deaminase -5, AHR act 17, APOBEC3A inh -4 and NTR1 agonist 0.
`COc1ccc(C)cc1-n1c(SCC(=O)NCC2CCCO2)nc2c([nH]c3ccccc32)c1=O` (stereo not drawn) gave A3G deaminase -7, AHR act 67*, APOBEC3A inh -5 and NTR1 agonist 1.
O=C(COc1cccc(F)c1)Nc1nc(-c2cccnc2)cs1 was read as A3G deaminase 0, AHR act 54*, APOBEC3A inh 2 and NTR1 agonist -1.
`CCn1c(=S)sc2c(=O)n(CC(=O)Nc3ccc(OC)c(Cl)c3)c(C)nc21` gave A3G deaminase -5, AHR act 1, APOBEC3A inh -2 and NTR1 agonist 3.
For Cn1c(NC(=S)Nc2ccccc2)nc2ccccc21 the results were A3G deaminase -5, AHR act 60*, APOBEC3A inh 2 and NTR1 agonist 1.

Bioassay records deposited in PubChem BioAssay by several laboratories.
